# Laboratory results reported in article PMC7862700, “An all-to-all approach to the identification of sequence-specific readers for epigenetic DNA modifications on cytosine”.
# Tests used:
# Test in all cases: DAPPL (digital affinity profiling via proximity ligation, sequencing); 10 mM Tris-HCl pH 7.5, 50 mM NaCl, 1 mM DTT, 4% glycerol, room temperature, 30 min; GST-TFs on glutathione beads, 16-mer random dsDNA library, 0.1% formaldehyde crosslink after washing; high values mean tight binding
# FLI1 = molecular target: T1, FLI1 (Homo sapiens, UniProt Q01543 1-452); details: protein: recombinant; tags: N-terminal GST; dsDNA, one strand shown
# T1 sequence: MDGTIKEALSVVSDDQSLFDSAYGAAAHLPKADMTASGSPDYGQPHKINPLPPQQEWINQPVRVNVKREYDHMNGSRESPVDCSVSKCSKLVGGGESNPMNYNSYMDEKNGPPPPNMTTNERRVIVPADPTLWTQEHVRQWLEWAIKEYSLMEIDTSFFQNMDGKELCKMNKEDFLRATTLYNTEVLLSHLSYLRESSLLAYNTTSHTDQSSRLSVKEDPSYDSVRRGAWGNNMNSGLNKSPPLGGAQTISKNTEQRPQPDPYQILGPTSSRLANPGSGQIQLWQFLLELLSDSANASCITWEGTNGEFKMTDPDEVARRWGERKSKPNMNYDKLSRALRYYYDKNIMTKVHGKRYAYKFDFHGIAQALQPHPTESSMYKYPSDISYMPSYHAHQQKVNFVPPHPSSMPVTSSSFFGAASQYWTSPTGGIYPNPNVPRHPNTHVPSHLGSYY
# How it was run: (§1)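 A tag-only sample was pooled with DNA-barcoded human transcription factors that had been expressed in yeast as GST fusions and captured on glutathione beads. The pools were incubated for 30 min at room temperature with 200 nmole of a random double-stranded 16-mer DNA library in Tris/NaCl/DTT/glycerol buffer, then washed, crosslinked with 0.1% formaldehyde, proximity-ligated (BsaI/T4 ligase, 1 h, 37 °C), PCR-amplified and sequenced on an Illumina NextSeq500. Binding signal is each hexamer's read frequency for a factor divided by its frequency for the tag-only sample.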
# ELK1 = molecular target: T2, ELK1 (Homo sapiens, UniProt P19419 1-428); details: protein: recombinant; tags: N-terminal GST; dsDNA, one strand shown
# T2 sequence: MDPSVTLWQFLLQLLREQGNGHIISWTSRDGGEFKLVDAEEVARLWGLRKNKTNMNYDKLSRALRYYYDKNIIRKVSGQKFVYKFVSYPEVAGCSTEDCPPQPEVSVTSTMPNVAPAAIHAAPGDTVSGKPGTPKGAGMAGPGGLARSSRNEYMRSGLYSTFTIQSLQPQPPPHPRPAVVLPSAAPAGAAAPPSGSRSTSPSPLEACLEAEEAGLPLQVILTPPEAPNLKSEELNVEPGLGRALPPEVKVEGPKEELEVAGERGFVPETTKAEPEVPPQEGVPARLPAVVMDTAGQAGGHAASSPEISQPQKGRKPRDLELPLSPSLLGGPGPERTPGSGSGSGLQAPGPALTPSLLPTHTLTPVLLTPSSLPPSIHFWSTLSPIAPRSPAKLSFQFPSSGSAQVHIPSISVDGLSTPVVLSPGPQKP
# How it was run: as §1
# GABPA = molecular target: T3, GABPA (Homo sapiens, UniProt Q06546 1-454); details: protein: recombinant; tags: N-terminal GST; dsDNA, one strand shown
# T3 sequence: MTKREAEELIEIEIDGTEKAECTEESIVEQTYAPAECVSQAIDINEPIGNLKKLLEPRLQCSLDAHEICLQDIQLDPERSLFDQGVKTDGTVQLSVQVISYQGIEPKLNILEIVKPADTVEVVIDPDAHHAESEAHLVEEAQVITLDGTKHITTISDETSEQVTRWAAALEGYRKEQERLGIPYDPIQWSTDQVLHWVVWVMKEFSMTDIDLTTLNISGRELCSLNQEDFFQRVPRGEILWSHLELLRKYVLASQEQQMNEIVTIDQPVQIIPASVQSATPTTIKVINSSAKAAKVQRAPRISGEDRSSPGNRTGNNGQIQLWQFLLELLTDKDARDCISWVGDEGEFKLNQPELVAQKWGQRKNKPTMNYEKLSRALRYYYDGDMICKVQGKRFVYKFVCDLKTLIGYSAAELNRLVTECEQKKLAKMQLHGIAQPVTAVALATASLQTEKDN
# How it was run: as §1
# ERG = molecular target: T4, ERG (Homo sapiens, UniProt P11308 1-479); details: protein: recombinant; tags: N-terminal GST; dsDNA, one strand shown
# T4 sequence: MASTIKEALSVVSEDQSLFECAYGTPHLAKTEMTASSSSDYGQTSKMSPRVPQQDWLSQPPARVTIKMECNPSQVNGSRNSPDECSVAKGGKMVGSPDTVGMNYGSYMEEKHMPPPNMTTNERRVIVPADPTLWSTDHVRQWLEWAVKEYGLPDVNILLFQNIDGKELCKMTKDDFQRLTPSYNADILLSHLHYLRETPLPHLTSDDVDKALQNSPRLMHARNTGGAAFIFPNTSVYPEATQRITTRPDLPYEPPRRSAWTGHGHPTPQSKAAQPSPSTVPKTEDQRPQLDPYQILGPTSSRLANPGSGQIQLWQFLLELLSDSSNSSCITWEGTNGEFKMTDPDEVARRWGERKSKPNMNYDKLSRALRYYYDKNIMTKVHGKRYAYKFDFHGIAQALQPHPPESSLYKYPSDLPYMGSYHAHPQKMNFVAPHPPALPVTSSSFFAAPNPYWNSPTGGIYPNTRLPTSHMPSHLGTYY
# How it was run: as §1
# ELF1 = ELF1 (Homo sapiens, UniProt P32519 1-619); details: protein: recombinant; tags: N-terminal GST; dsDNA, one strand shown
# ELF1, sequence (P32519 whole entry): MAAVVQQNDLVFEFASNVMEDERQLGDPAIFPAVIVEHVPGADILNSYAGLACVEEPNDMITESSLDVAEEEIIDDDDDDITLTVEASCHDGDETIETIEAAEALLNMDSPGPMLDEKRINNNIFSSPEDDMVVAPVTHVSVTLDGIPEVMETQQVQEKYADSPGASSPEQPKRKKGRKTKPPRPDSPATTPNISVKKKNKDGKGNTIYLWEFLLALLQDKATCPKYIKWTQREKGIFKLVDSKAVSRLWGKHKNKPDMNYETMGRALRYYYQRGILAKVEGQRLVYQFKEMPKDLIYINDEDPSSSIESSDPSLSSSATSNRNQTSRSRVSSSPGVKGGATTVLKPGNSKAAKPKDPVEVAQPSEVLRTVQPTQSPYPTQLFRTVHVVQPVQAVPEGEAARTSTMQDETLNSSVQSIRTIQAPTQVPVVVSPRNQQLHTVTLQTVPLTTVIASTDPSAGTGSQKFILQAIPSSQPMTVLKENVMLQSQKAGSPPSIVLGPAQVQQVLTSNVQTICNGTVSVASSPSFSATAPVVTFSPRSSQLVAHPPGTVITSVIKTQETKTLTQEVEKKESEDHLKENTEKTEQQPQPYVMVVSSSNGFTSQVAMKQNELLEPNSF
# How it was run: as §1
# EHF = molecular target: T5, EHF (Homo sapiens, UniProt Q9NZC4 1-300); details: protein: recombinant; tags: N-terminal GST; dsDNA, one strand shown
# T5 sequence: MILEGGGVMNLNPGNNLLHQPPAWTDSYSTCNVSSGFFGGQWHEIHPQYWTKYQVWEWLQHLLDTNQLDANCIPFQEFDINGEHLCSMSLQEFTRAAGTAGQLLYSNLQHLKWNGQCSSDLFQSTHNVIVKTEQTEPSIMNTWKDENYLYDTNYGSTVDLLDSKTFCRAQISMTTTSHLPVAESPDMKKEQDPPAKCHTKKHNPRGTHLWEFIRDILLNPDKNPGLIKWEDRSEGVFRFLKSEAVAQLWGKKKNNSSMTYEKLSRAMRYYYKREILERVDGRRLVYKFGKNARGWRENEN
# How it was run: as §1
# SPI1 = SPI1 (Homo sapiens, UniProt P17947 1-270); details: protein: recombinant; tags: N-terminal GST; dsDNA, one strand shown
# How it was run: as §1
# SPIB = SPIB (Homo sapiens, UniProt Q01892 1-262); details: protein: recombinant; tags: N-terminal GST; dsDNA, one strand shown
# SPIB, sequence (Q01892 whole entry): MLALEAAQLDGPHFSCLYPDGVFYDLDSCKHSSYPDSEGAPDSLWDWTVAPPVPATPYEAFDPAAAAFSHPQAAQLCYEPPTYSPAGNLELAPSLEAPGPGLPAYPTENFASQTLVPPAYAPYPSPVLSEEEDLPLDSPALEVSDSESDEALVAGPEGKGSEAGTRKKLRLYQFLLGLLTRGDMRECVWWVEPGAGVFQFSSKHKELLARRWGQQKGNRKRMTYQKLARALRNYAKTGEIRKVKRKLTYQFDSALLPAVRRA
# How it was run: as §1
# ELK3 = molecular target: T6, ELK3 (Homo sapiens, UniProt P41970 1-407); details: protein: recombinant; tags: N-terminal GST; dsDNA, one strand shown
# T6 sequence: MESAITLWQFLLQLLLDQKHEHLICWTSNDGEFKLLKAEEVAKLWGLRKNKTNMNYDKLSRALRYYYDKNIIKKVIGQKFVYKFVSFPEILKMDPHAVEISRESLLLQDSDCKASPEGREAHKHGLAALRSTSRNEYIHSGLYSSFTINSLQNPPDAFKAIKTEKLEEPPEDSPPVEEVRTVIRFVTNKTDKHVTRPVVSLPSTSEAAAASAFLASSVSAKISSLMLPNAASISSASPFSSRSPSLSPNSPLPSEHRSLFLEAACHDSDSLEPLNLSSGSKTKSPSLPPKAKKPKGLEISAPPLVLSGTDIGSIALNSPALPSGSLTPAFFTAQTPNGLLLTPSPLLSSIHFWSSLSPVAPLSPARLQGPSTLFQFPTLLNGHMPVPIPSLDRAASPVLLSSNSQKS
# How it was run: as §1
# FEV = molecular target: T7, FEV (Homo sapiens, UniProt Q99581 1-238); details: protein: recombinant; tags: N-terminal GST; dsDNA, one strand shown
# T7 sequence: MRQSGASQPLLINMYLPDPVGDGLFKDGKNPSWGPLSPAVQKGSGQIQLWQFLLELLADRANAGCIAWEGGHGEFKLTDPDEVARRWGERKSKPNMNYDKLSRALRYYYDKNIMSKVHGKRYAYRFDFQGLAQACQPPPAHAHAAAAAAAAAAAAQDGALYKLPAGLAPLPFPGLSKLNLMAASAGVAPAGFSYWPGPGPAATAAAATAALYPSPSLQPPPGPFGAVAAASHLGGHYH
# How it was run: as §1
# ETV5 = ETV5 (Homo sapiens, UniProt P41161 1-510); details: protein: recombinant; tags: N-terminal GST; dsDNA, one strand shown
# ETV5, sequence (P41161 whole entry): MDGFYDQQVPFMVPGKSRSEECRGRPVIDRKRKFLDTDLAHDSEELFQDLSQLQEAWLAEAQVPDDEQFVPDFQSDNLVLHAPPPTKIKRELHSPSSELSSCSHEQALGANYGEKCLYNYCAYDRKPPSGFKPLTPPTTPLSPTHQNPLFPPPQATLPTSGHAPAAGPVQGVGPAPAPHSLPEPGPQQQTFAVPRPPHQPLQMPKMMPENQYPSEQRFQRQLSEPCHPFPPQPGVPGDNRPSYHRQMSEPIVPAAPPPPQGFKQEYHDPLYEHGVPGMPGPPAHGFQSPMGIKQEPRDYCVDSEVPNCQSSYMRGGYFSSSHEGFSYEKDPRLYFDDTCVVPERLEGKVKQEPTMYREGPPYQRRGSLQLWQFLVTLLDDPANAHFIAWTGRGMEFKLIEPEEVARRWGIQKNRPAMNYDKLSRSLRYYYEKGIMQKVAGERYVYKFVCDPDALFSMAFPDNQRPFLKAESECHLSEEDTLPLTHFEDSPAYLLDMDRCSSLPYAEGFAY
# How it was run: as §1
# HSF1 = HSF1 (Homo sapiens, UniProt Q00613 1-529); details: protein: recombinant; tags: N-terminal GST; chain copies: 3; dsDNA, one strand shown
# HSF1, sequence (Q00613 whole entry): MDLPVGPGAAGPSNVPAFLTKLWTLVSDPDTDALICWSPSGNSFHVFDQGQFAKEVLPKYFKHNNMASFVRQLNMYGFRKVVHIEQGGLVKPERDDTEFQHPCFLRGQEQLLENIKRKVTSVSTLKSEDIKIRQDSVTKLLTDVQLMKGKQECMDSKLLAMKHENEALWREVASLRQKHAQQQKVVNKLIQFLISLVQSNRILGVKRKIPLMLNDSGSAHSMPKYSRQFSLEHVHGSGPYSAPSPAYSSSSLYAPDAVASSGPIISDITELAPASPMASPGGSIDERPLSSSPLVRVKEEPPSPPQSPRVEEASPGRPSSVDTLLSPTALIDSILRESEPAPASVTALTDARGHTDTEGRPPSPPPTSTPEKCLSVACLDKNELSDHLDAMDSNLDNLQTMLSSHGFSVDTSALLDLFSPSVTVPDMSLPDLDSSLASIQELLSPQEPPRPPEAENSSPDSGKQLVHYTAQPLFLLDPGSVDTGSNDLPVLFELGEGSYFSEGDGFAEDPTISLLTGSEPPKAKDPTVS
# How it was run: as §1
# SPIC = molecular target: T8, SPIC (Homo sapiens, UniProt Q8N5J4 1-248); details: protein: recombinant; tags: N-terminal GST; dsDNA, one strand shown
# T8 sequence: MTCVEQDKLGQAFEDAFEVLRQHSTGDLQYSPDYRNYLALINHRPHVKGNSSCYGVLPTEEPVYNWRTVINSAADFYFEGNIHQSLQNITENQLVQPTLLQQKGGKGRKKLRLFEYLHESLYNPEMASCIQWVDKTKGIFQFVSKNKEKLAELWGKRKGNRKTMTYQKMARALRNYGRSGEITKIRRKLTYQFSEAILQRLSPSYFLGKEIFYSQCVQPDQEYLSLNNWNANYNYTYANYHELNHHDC
# How it was run: as §1
# ELF4 = ELF4 (Homo sapiens, UniProt Q99607 1-663); details: protein: recombinant; tags: N-terminal GST; dsDNA, one strand shown
# ELF4, sequence (Q99607 whole entry): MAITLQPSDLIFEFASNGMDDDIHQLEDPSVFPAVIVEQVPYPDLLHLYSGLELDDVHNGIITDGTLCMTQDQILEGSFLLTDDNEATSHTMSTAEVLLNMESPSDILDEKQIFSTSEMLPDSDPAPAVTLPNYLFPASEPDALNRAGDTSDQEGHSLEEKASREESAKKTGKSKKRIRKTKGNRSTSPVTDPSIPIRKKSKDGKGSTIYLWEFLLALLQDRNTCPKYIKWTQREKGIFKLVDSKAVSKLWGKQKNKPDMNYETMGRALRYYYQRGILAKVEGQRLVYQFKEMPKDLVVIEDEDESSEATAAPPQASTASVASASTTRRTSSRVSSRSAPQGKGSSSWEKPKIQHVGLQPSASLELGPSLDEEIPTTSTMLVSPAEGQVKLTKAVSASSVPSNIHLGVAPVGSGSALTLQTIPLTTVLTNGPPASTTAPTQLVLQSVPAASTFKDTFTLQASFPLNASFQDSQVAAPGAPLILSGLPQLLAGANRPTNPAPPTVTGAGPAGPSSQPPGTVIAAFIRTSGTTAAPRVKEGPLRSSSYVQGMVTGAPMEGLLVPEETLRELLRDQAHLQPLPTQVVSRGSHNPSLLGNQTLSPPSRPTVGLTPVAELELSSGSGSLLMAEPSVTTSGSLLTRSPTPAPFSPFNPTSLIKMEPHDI
# How it was run: as §1
# ELK4 = molecular target: T9, ELK4 (Homo sapiens, UniProt P28324-2 1-405); details: protein: recombinant; tags: N-terminal GST; dsDNA, one strand shown
# T9 sequence: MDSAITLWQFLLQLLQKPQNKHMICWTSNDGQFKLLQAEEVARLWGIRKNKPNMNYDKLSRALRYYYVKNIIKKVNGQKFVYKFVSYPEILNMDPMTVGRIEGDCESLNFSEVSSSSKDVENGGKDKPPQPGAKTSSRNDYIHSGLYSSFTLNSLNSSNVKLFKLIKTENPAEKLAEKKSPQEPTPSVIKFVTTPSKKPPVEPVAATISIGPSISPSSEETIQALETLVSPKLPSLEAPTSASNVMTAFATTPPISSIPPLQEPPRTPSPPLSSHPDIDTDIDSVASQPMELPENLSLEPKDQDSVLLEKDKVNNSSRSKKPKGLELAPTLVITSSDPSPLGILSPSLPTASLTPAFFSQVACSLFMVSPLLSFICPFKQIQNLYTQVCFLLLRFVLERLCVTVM
# How it was run: as §1
# ETV2 = molecular target: T10, ETV2 (Homo sapiens, UniProt O00321 1-342); details: protein: recombinant; tags: N-terminal GST; dsDNA, one strand shown
# T10 sequence: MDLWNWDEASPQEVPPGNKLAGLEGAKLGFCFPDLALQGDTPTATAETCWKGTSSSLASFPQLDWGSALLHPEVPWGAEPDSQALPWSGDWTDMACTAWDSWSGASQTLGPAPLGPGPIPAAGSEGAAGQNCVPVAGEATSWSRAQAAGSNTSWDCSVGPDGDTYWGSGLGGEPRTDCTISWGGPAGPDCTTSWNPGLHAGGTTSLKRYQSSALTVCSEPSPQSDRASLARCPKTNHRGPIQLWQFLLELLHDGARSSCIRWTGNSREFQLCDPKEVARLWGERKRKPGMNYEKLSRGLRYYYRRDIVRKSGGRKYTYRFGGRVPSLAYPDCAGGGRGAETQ
# How it was run: as §1
# ELF3 = molecular target: T11, ELF3 (Homo sapiens, UniProt P78545 1-371); details: protein: recombinant; tags: N-terminal GST; dsDNA, one strand shown
# T11 sequence: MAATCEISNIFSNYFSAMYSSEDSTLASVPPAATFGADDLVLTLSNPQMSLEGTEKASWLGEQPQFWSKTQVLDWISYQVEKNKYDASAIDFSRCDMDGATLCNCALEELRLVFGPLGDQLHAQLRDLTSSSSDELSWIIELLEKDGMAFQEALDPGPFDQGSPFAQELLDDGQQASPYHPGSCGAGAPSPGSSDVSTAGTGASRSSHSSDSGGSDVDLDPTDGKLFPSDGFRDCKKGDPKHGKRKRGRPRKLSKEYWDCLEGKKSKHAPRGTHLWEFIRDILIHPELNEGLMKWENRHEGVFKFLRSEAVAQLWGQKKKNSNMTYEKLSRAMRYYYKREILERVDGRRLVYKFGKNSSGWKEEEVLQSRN
# How it was run: as §1
# CRX = CRX (Homo sapiens, UniProt O43186 1-299); details: protein: recombinant; tags: N-terminal GST; dsDNA, one strand shown
# CRX, sequence (O43186 whole entry): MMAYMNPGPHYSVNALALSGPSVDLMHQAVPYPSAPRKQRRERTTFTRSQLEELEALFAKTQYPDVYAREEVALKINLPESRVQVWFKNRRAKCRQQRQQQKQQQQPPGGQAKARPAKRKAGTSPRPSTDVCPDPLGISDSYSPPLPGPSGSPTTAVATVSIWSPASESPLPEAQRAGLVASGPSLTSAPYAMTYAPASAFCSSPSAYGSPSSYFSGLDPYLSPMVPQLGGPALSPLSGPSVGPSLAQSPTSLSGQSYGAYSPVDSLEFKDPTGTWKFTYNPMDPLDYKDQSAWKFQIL
# How it was run: as §1
# ETV1 = ETV1 (Homo sapiens, UniProt P50549 1-477); details: protein: recombinant; tags: N-terminal GST; dsDNA, one strand shown
# ETV1, sequence (P50549 whole entry): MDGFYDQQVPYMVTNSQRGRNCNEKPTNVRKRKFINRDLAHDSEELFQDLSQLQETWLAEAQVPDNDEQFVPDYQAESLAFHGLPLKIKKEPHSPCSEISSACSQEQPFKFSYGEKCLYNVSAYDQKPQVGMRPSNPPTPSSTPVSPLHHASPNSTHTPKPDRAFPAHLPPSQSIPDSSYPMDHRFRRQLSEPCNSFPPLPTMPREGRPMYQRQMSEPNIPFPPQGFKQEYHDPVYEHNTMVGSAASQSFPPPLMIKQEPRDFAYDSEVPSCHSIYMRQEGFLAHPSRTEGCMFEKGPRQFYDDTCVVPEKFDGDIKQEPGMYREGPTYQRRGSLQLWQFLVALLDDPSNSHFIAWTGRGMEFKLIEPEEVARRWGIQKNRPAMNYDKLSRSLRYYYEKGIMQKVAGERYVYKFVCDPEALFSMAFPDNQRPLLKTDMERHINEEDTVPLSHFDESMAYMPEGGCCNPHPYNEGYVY
# How it was run: as §1
sequence,measurement,setting,value
TAGGCT,binding signal,FLI1,"1.22 fold enrichment (6-mer frequency, TF over GST control)"
same,binding signal,ELK1,"1.18 fold enrichment (6-mer frequency, TF over GST control)"
same,binding signal,GABPA,"1.3 fold enrichment (6-mer frequency, TF over GST control)"
same,binding signal,ERG,"1.23 fold enrichment (6-mer frequency, TF over GST control)"
same,binding signal,ELF1,"1.21 fold enrichment (6-mer frequency, TF over GST control)"
same,binding signal,EHF,"1.2 fold enrichment (6-mer frequency, TF over GST control)"
same,binding signal,SPI1,"1.19 fold enrichment (6-mer frequency, TF over GST control)"
same,binding signal,SPIB,"1.1 fold enrichment (6-mer frequency, TF over GST control)"
same,binding signal,ELK3,"1.26 fold enrichment (6-mer frequency, TF over GST control)"
same,binding signal,FEV,"1.25 fold enrichment (6-mer frequency, TF over GST control)"
same,binding signal,ETV5,"1.19 fold enrichment (6-mer frequency, TF over GST control)"
same,binding signal,HSF1,"1.45 fold enrichment (6-mer frequency, TF over GST control)"
same,binding signal,SPIC,"1.29 fold enrichment (6-mer frequency, TF over GST control)"
same,binding signal,ELF4,"1.2 fold enrichment (6-mer frequency, TF over GST control)"
same,binding signal,ELK4,"1.13 fold enrichment (6-mer frequency, TF over GST control)"
same,binding signal,ETV2,"1.09 fold enrichment (6-mer frequency, TF over GST control)"
same,binding signal,ELF3,"1.1 fold enrichment (6-mer frequency, TF over GST control)"
same,binding signal,CRX,"1.99 fold enrichment (6-mer frequency, TF over GST control)"
same,binding signal,ETV1,"1.08 fold enrichment (6-mer frequency, TF over GST control)"
